# Activity calls are given as the source filed them. How the source made its calls: active means hit-call score of the fitted dose curve at least 0.9, where 1 is the maximum; inactive means score below 0.9.
# Key:
# Settings in all cases: mRNA level, 48 h; actives raise or lower the signal
# [1] = read-out: adenosine kinase (ADK) gene, ADK (gene 132); experiment: LTEA_HepaRG_ADK: Life Technologies and Expression Analysis (LTEA) Assay for adenosine kinase (ADK) gene using HepaRG (AID 2283471)
# Outline: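 Read-out is ADK transcript level measured by qRT-PCR and normalised to three housekeeping genes. Cells are human HepaRG, dosed for 48 h at up to 100 uM in 0.5% DMSO. Gain or loss of signal is fitted against DMSO controls.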
# [2] = read-out: Alpha-fetoprotein (AFP) gene, AFP (gene 174); experiment: LTEA_HepaRG_AFP: Life Technologies and Expression Analysis (LTEA) Assay for Alpha-fetoprotein (AFP) gene using HepaRG (AID 2283472)
# Outline: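 qRT-PCR (Fluidigm TaqMan) readout of AFP transcript, normalized to three housekeeping genes, fitted bidirectionally against 0.5% DMSO baseline. HepaRG cells received chemicals for 48 h in serum-free induction medium, top concentration 100 uM, half-log steps.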
# BCL2L11 (gene 10018) = experiment: LTEA_HepaRG_BCL2L11: Life Technologies and Expression Analysis (LTEA) Assay for Bcl-2 (BCL2L11) gene using HepaRG (AID 2283473)
# Outline: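 Differentiated human HepaRG cells in serum-free induction medium were exposed in duplicate for 48 h to eight concentrations (top 100 uM, half-log steps, 0.5% DMSO). BCL2L11 mRNA was quantified by TaqMan qRT-PCR, normalized to ACTB/GAPDH/POLR2A, bidirectional fit versus DMSO.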
# [3] = read-out: Apolipoprotein A-V (APOA5) gene, APOA5 (gene 116519); experiment: LTEA_HepaRG_APOA5: Life Technologies and Expression Analysis (LTEA) Assay for Apolipoprotein A-V (APOA5) gene using HepaRG (AID 2283474)
# Outline: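 Differentiated human HepaRG cells were exposed in duplicate for 48 h to eight half-log concentrations from 100 uM in 0.5% DMSO. APOA5 mRNA was quantified by TaqMan qRT-PCR, normalized to ACTB, GAPDH and POLR2A, and fitted bidirectionally against DMSO.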
# [4] = read-out: Apoptosis regulator Bcl-2 (Homo sapiens) (UniProt P10415); experiment: LTEA_HepaRG_BCL2: Life Technologies and Expression Analysis (LTEA) Assay for Bcl-2 gene using HepaRG (AID 2283475)
# Outline: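 qRT-PCR read-out (Fluidigm TaqMan) of BCL2 transcript, normalised to three housekeeping genes, after 48 h chemical exposure of HepaRG cells; 8-point half-log series, top 100 uM, 0.5% DMSO vehicle. Gain or loss of signal fitted relative to DMSO baseline.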
# [5] = read-out: Bcl-2 (BID) gene, BID (gene 637); experiment: LTEA_HepaRG_BID: Life Technologies and Expression Analysis (LTEA) Assay for Bcl-2 (BID) gene using HepaRG (AID 2283476)
# Outline: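 HepaRG, 48 h exposure, 8-pt half-log series, top 100 uM, 0.5% DMSO vehicle, duplicates. Readout: BID mRNA by TaqMan qRT-PCR; housekeeping-normalized; bidirectional curve fit vs DMSO baseline.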
# Caspase-3 (Homo sapiens) = Caspase-3 (Homo sapiens) (UniProt P42574); experiment: LTEA_HepaRG_CASP3: Life Technologies and Expression Analysis (LTEA) Assay for cysteine-aspartic acid protease (CASP3) using HepaRG (AID 2283477)
# Outline: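 Differentiated human HepaRG cells in serum-free induction medium were exposed 48 h to 8-point half-log concentrations from 100 uM (0.5% DMSO vehicle). CASP3 mRNA was measured by qRT-PCR, normalised to ACTB, GAPDH and POLR2A, with bidirectional fitting against DMSO.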
# [6] = read-out: Cytochrome P450 (CYP24A1), CYP24A1 (gene 1591); experiment: LTEA_HepaRG_CYP24A1: Life Technologies and Expression Analysis (LTEA) Assay for Cytochrome P450 (CYP24A1) using HepaRG (AID 2283478)
# Outline: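 Differentiated HepaRG cells, pre-cultured 48 h, were exposed in duplicate for 48 h in serum-free induction medium to 8 half-log concentrations (top 100 uM, 0.5% DMSO). CYP24A1 mRNA was quantified by TaqMan qRT-PCR, normalized to ACTB/GAPDH/POLR2A, fitted bidirectionally versus DMSO.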
# [7] = read-out: Cytochrome P450 (CYP1A2), CYP1A2 (gene 1544); experiment: LTEA_HepaRG_CYP1A2: Life Technologies and Expression Analysis (LTEA) Assay for Cytochrome P450 (CYP1A2) using HepaRG (AID 2283479)
# Outline: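 Differentiated human HepaRG cells in serum-free induction medium were exposed in duplicate for 48 h to 8-point half-log concentrations up to 100 uM in 0.5% DMSO. CYP1A2 mRNA measured by qRT-PCR, normalized to ACTB, GAPDH, POLR2A; bidirectional fit vs DMSO.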
# [8] = read-out: cysteine-aspartic acid protease (CASP8), CASP8 (gene 841); experiment: LTEA_HepaRG_CASP8: Life Technologies and Expression Analysis (LTEA) Assay for cysteine-aspartic acid protease (CASP8) using HepaRG (AID 2283480)
# Outline: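 CASP8 transcript measured by TaqMan qRT-PCR with ACTB/GAPDH/POLR2A normalization, after 48 h chemical exposure of HepaRG cells in serum-free induction medium. Eight concentrations, top 100 uM, half-log steps, 0.5% DMSO vehicle; fits in both directions versus DMSO.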
# [9] = read-out: Cytochrome P450 (CYP2B6), CYP2B6 (gene 1555); experiment: LTEA_HepaRG_CYP2B6: Life Technologies and Expression Analysis (LTEA) Assay for Cytochrome P450 (CYP2B6) using HepaRG (AID 2283481)
# Outline: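 Differentiated HepaRG cells, serum-free induction medium, exposed 48 h in duplicate to 8-point half-log concentrations from 100 uM in 0.5% DMSO. CYP2B6 mRNA by qRT-PCR, normalized to ACTB, GAPDH, POLR2A; bidirectional fit versus DMSO.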
# [10] = read-out: Cytochrome P450 2C19 (Homo sapiens) (UniProt P33261); experiment: LTEA_HepaRG_CYP2C19: Life Technologies and Expression Analysis (LTEA) Assay for CYP2C19 using HepaRG (AID 2283482)
# Outline: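 Differentiated human HepaRG cells were exposed for 48 h in serum-free induction medium to 8 concentrations (top 100 uM, half-log steps, 0.5% DMSO). CYP2C19 mRNA was measured by qRT-PCR, normalized to ACTB/GAPDH/POLR2A, and fitted bidirectionally against DMSO.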
# CYP2C8 (gene 1558) = experiment: LTEA_HepaRG_CYP2C8: Life Technologies and Expression Analysis (LTEA) Assay for CYP2C8 using HepaRG (AID 2283483)
# Outline: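 CYP2C8 expression measured by TaqMan qRT-PCR and normalized to three housekeeping genes. HepaRG cultures were treated for 48 h with an eight-point half-log series topping at 100 uM, vehicle 0.5% DMSO, duplicates; fitted both directions against DMSO.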
# CYP2C9 (gene 1559) = experiment: LTEA_HepaRG_CYP2C9: Life Technologies and Expression Analysis (LTEA) Assay for CYP2C9 using HepaRG (AID 2283484)
# Outline: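 CYP2C9 transcript level, quantified by TaqMan qRT-PCR against three housekeeping genes, was fitted bidirectionally relative to 0.5% DMSO. HepaRG cultures were treated 48 h, in duplicate, at eight half-log concentrations topping at 100 uM.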
# CYP2E1 (gene 1571) = experiment: LTEA_HepaRG_CYP2E1: Life Technologies and Expression Analysis (LTEA) Assay for CYP2E1 using HepaRG (AID 2283485)
# Outline: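 CYP2E1 transcript was measured by TaqMan qRT-PCR in human HepaRG cultures after 48 h chemical exposure (top 100 uM, half-log steps, 0.5% DMSO vehicle). Housekeeping-gene normalization; gain or loss fitted relative to DMSO baseline.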
# CYP4A11 (gene 1579) = experiment: LTEA_HepaRG_CYP4A11: Life Technologies and Expression Analysis (LTEA) Assay for CYP4A11 using HepaRG (AID 2283486)
# Outline: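 Differentiated HepaRG cells, serum-free induction medium, exposed 48 h in duplicate to 8-point half-log series from 100 uM in 0.5% DMSO. CYP4A11 mRNA measured by qRT-PCR, normalized to ACTB, GAPDH, POLR2A; bidirectional fit versus DMSO.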
# [11] = read-out: Cytochrome P450 3A4 (Homo sapiens) (UniProt P08684); experiment: LTEA_HepaRG_CYP3A4: Life Technologies and Expression Analysis (LTEA) Assay for CYP3A4 using HepaRG (AID 2283487)
# Outline: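 HepaRG, 48 h exposure, 8-pt CRC from 100 uM (half-log), 0.5% DMSO, duplicates; serum-free induction medium. Readout: CYP3A4 mRNA, qRT-PCR, ACTB/GAPDH/POLR2A normalization. Bidirectional fit vs DMSO.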
# [12] = read-out: DNA damage-inducible transcript 3 (DDIT3), DDIT3 (gene 1649); experiment: LTEA_HepaRG_DDIT3: Life Technologies and Expression Analysis (LTEA) Assay for DNA damage-inducible transcript 3 (DDIT3) using HepaRG (AID 2283488)
# Outline: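 qRT-PCR readout (Fluidigm TaqMan), housekeeping-normalized to ACTB, GAPDH, POLR2A. HepaRG cells, 48 h exposure, 8-point half-log series from 100 uM in 0.5% DMSO, duplicates. Gain or loss of signal fitted against DMSO baseline.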
# [13] = read-out: Pro-epidermal growth factor (Homo sapiens) (UniProt P01133); experiment: LTEA_HepaRG_EGF: Life Technologies and Expression Analysis (LTEA) Assay for Epidermal growth factor (EGF) using HepaRG (AID 2283489)
# Outline: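 Differentiated human HepaRG cells, plated 48 h then switched to serum-free induction medium, were exposed for 48 h to test chemicals (8-point half-log series, top 100 uM, 0.5% DMSO). EGF mRNA was quantified by qRT-PCR, normalized to ACTB, GAPDH, POLR2A.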
# [14] = read-out: Early growth response protein 1 (EGR1) transcription factor, EGR1 (gene 1958); experiment: LTEA_HepaRG_EGR1: Life Technologies and Expression Analysis (LTEA) Assay for Early growth response protein 1 (EGR1) transcription factor using HepaRG (AID 2283490)
# Outline: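 EGR1 transcript levels quantified by qRT-PCR (Fluidigm arrays) against three housekeeping genes after 48 h chemical exposure of HepaRG cells. Eight-point half-log series topping at 100 uM, 0.5% DMSO vehicle, analyzed for gain or loss.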
# Cytochrome P450 2C19 (Homo sapiens), sequence (P33261 whole entry, looked up): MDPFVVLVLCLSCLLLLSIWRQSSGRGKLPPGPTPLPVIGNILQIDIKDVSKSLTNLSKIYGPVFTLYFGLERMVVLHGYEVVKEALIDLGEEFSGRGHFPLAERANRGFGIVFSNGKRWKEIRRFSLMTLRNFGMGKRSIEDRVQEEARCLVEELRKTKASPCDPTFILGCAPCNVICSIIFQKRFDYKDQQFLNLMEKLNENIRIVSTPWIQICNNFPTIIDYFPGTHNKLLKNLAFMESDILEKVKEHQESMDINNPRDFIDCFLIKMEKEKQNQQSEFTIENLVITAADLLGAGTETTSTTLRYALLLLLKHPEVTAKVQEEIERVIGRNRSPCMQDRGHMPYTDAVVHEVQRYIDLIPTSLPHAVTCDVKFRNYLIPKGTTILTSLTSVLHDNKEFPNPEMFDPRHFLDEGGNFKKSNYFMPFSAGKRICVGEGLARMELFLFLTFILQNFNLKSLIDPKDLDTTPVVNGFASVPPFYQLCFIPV
# Cytochrome P450 3A4 (Homo sapiens), sequence (P08684 whole entry, looked up): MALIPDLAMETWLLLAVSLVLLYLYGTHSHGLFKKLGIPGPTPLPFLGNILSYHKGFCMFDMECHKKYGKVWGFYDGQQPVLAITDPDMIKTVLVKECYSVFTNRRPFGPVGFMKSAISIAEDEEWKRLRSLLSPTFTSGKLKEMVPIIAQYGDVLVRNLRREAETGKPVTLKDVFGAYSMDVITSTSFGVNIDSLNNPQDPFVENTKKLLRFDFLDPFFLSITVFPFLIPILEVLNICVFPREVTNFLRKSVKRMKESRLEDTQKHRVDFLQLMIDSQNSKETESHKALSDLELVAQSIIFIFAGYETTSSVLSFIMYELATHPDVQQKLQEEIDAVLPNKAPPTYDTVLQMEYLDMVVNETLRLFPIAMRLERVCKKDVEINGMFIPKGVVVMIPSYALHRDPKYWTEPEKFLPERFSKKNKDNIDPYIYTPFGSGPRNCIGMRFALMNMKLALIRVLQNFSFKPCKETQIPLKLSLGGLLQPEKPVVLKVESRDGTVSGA
# Caspase-3 (Homo sapiens), sequence (P42574 whole entry, looked up): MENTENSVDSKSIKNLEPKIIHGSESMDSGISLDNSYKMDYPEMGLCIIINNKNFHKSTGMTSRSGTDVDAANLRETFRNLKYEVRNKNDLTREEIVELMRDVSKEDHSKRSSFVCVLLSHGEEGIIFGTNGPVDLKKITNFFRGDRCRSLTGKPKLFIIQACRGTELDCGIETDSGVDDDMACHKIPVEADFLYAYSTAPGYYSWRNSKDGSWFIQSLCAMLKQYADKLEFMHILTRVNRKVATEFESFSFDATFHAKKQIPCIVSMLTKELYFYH
# Apoptosis regulator Bcl-2 (Homo sapiens), sequence (P10415 whole entry, looked up): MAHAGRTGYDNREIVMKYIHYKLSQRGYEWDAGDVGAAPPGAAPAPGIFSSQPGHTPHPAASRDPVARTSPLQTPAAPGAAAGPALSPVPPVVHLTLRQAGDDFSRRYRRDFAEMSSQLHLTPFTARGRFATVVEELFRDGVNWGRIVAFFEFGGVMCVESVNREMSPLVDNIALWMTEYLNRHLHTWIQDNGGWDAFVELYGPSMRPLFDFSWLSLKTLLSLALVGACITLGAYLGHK
structure (smiles),measurement,setting,value
Cc1ccc(C(C)(C)C)c(O)c1,outcome,[1],inactive
same,outcome,[2],inactive
same,outcome,BCL2L11 (gene 10018),inactive
same,outcome,[3],inactive
same,outcome,[4],inactive
same,outcome,[5],inactive
same,outcome,Caspase-3 (Homo sapiens),inactive
same,outcome,[6],inactive
same,AC50,[7],25600 nM (active)
same,outcome,[8],inactive
same,outcome,[9],inactive
same,outcome,[10],inactive
same,outcome,CYP2C8 (gene 1558),inactive
same,outcome,CYP2C9 (gene 1559),inactive
same,outcome,CYP2E1 (gene 1571),inactive
same,outcome,CYP4A11 (gene 1579),inactive
same,outcome,[11],inactive
same,outcome,[12],inactive
same,outcome,[13],inactive
same,outcome,[14],inactive
N[C@@H](Cc1c[nH]c2ccccc12)C(=O)O,outcome,[1],inactive
same,outcome,[2],inactive
same,outcome,BCL2L11 (gene 10018),inactive
same,outcome,[3],inactive
same,outcome,[5],inactive
same,outcome,Caspase-3 (Homo sapiens),inactive
same,outcome,[6],inactive
same,AC50,[7],14400 nM (active)
same,outcome,[8],inactive
same,outcome,[9],inactive
same,outcome,[10],inactive
same,outcome,CYP2C8 (gene 1558),inactive
same,outcome,CYP2C9 (gene 1559),inactive
same,outcome,CYP2E1 (gene 1571),inactive
same,outcome,CYP4A11 (gene 1579),inactive
same,outcome,[11],inactive
same,outcome,[12],inactive
same,outcome,[13],inactive
same,outcome,[14],inactive
CN(C)CCCN(C)CCCN(C)C,outcome,[1],inactive
same,outcome,[2],inactive
same,outcome,BCL2L11 (gene 10018),inactive
same,outcome,[3],inactive
same,outcome,[4],inactive
same,outcome,[5],inactive
same,outcome,Caspase-3 (Homo sapiens),inactive
same,outcome,[6],inactive
same,outcome,[7],inactive
same,outcome,[8],inactive
same,outcome,[9],inactive
same,outcome,[10],inactive
same,outcome,CYP2C8 (gene 1558),inactive
same,outcome,CYP2C9 (gene 1559),inactive
same,outcome,CYP2E1 (gene 1571),inactive
same,outcome,CYP4A11 (gene 1579),inactive
same,outcome,[11],inactive
same,outcome,[12],inactive
same,outcome,[13],inactive
same,outcome,[14],inactive
CCCCC(CC)COC(=O)CCCCCCCC(=O)OCC(CC)CCCC (centres undefined),outcome,[1],inactive
same,outcome,[2],inactive
same,outcome,BCL2L11 (gene 10018),inactive
same,outcome,[3],inactive
same,outcome,[5],inactive
same,outcome,Caspase-3 (Homo sapiens),inactive
same,outcome,[6],inactive
same,outcome,[7],inactive
same,outcome,[8],inactive
same,AC50,[9],30900 nM (active)
same,outcome,[10],inactive
same,outcome,CYP2C8 (gene 1558),inactive
same,outcome,CYP2C9 (gene 1559),inactive
same,outcome,CYP2E1 (gene 1571),inactive
same,outcome,CYP4A11 (gene 1579),inactive
same,outcome,[11],inactive
same,outcome,[12],inactive
same,outcome,[13],inactive
same,outcome,[14],inactive
CC(C)NCC(O)c1ccc(O)c(O)c1 (centres undefined),outcome,[1],inactive
same,AC50,[2],261 nM (active)
same,outcome,BCL2L11 (gene 10018),inactive
same,outcome,[3],inactive
same,AC50,[4],239 nM (active)
same,outcome,Caspase-3 (Homo sapiens),inactive
same,outcome,[6],inactive
same,AC50,[7],204 nM (active)
same,outcome,[8],inactive
same,outcome,CYP2C8 (gene 1558),inactive
same,AC50,CYP2C9 (gene 1559),175 nM (active)
same,AC50,CYP2E1 (gene 1571),304 nM (active)
same,outcome,CYP4A11 (gene 1579),inactive
same,outcome,[12],inactive
same,outcome,[13],inactive
same,outcome,[14],inactive
CC(=O)O,outcome,[1],inactive
same,outcome,[2],inactive
same,outcome,BCL2L11 (gene 10018),inactive
same,outcome,[3],inactive
same,outcome,[4],inactive
same,outcome,[5],inactive
same,outcome,Caspase-3 (Homo sapiens),inactive
same,outcome,[6],inactive
same,outcome,[7],inactive
same,outcome,[8],inactive
same,outcome,[9],inactive
same,outcome,[10],inactive
same,outcome,CYP2C8 (gene 1558),inactive
same,outcome,CYP2C9 (gene 1559),inactive
same,outcome,CYP2E1 (gene 1571),inactive
same,outcome,CYP4A11 (gene 1579),inactive
same,outcome,[11],inactive
same,outcome,[12],inactive
same,outcome,[13],inactive
same,outcome,[14],inactive

# — PubChem BioAssay (EPA / NIEHS)
